Screens deposited in PubChem by several laboratories.
Shown are actives, neighbours in structure and some others; about 3.8% of the full set was active somewhere.
PrPC surface inh: inhibitors of human cell surface prion protein PrPC; AID 720596; TR-FRET read-out; 0.43% of 370,000 active; P04156; inhibition, % at 13.8 µM; in the data active = inhibition above about 24%; also: 0% = median of the test wells and 100% = reference compound wells
PrP UTR inh: suppresses PrP 5' UTR mRNA reporter expression; inhibition, % (concentration not given with the values); AID 488862; 0.35% of 340,000 active; cell-based PrP 5' UTR mRNA reporter, plate reader; in the data active = inhibition above about 52%; also: 0 = median of the neutral control wells
Mtb hypoxia inh: reduces hypoxia-regulated biosensor signal in M. tuberculosis | fluorescence inhibition, % (test concentration not listed) | AID 1159583 | M. tuberculosis hypoxia-regulated fluorescent reporter, fluorescence | 0.1% of 300,000 active; in the data active = fluorescence inhibition mostly above about 23%, no sharp cut-off; inactive = mostly below about 17%
Y pestis TopoI: inhibitors of Yersinia pestis topoisomerase I. Y. pestis Topo-I cleavage product accumulation, plate reader. activity, % at 10 µM. 0.064% of 360,000 active. AID 504884; in the data active = activity above about 50%, passing the limit was not always enough
FBA Mtb inh: inhibits M. tuberculosis FBA enzyme | purified M. tuberculosis FBA, fluorescence read-out | inhibition, % at 1 µM | 2.3% of 360,000 active;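 also: 0% = vehicle and 100% = reference inhibitor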
Target sequence (P9WQA3 whole entry, looked up): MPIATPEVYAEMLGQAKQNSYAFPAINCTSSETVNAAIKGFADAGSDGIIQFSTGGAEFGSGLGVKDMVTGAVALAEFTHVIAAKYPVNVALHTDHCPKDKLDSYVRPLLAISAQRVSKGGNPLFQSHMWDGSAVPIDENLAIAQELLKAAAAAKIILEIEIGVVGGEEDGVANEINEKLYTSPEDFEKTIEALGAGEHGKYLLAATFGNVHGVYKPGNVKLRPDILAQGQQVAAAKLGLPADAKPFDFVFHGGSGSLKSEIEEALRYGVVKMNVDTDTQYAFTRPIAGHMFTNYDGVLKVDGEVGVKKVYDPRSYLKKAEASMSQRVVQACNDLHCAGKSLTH
GDH-TPI counter-1: counter-screen for M. tuberculosis FBA inhibitors: GDH-TPI coupled enzymes; GDH-TPI coupled enzyme counterscreen, NADH absorbance; 1.2% of 360,000 active; AID 588335; inhibition, % at 4.8 µM; in the data active = inhibition above about 30%;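 also: 0% = DMSO wells and 100% = wells lacking the enzyme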
Mtb FBA inh conf: Mtb FBA inhibition, confirmed; shares compounds with FBA Mtb inh; purified M. tuberculosis FBA, fluorescence read-out; inhibition, % at 1 µM; 78% of 5,600 active; AID 651616;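 also: 0% = vehicle wells and 100% = reference inhibitor wells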
GDH-TPI counter-2: counter-screen for M. tuberculosis FBA inhibitors: GDH-TPI coupled enzyme inhibition; shares compounds with FBA Mtb inh; GDH-TPI coupled enzyme counterscreen, fluorescence; inhibition, % at 1 µM; 81% of 5,600 active; AID 652141; in the data active = inhibition above about 10%
GDH-TPI dose: GDH-TPI dose response counter-screen for Mtb FBA | IC50, µM | shares compounds with FBA Mtb inh | 79% of 170 active | GDH-TPI coupled enzyme assay, fluorescence, artifact counterscreen; call rule not given here
* marks the source's active call; other numbers are inactive results; x = not tested or not shown; + = active, no number. Rule as the data show it, unless noted: active = inhibition above about 27%; inactive = the rest.

SMILES	PrPC surface inh	PrP UTR inh	Mtb hypoxia inh	Y pestis TopoI	FBA Mtb inh	GDH-TPI counter-1	Mtb FBA inh conf	GDH-TPI counter-2	others
CCC(C)C(C(=O)N1CCN(C(=O)OC(C)(C)C)CC1)n1cc(CCC(=O)O)nn1 (stereo unspecified)	x	x	10	x	x	x	x	x
CCOc1ccc2oc(C(=O)NCC(C)(C)CN(C)C)c(C)c2c1	-1	-14	4	-10	44*	12	116*	86*
COc1ccc(-c2cn3cccnc3n2)cc1NC(=O)c1cc(OC)c(OC)c(OC)c1	-14	-15	4	8	32*	20	+	+
COCCn1c(SCC(=O)N2CCCCC2)nc2c(c1=O)SCC2	1	-23	-1	-1	41*	13	18	6	GDH-TPI dose=>10
Cc1ccc(-c2nc(C(=O)NCC3CCCO3)cc3c2[nH]c2ccccc23)cc1 (stereo unspecified)	17	1	x	9	13	-3	x	x
Cc1cccc2c(=O)n3c(cc12)-c1[nH]c2ccccc2c1CC3	7	-22	x	-21	83*	9	168*	110*
CC1CN(C(C)CO)C(=O)c2cccc(NS(=O)(=O)c3ccc(F)cc3)c2OC1CN(C)S(=O)(=O)c1ccccc1 (stereo unspecified)	x	x	8	x	x	x	x	x
COC(=O)C1=CN(Cc2cccs2)C=C(C(=O)OC)C1c1cccc(O)c1	-2	-21	-6	-2	85*	2	94*	82*
CCOC(=O)c1ccccc1NC(=O)C1CC(=O)N(C(C)(C)C)C1 (stereo unspecified)	-10	-26	20	14	0	-7	x	x
CC(C)c1cc(=O)n2c(nc3ccccc32)[nH]1	3	-7	3	4	45*	3	119*	108*
CCN(CC)C(=O)CSc1nc2c(sc(=S)n2-c2ccccc2)c(=O)n1-c1ccccc1OC	5	-24	0	8	-1	15	x	x
COC(=O)c1ccc2cc(C)cc(C)c2n1	-2	x	x	x	59*	x	12	15*
CCN1C(=O)C2C(c3ccc(-c4cc(C(C)=O)cs4)cc3)N[C@@](Cc3ccccc3)(C(=O)OC)C2C1=O (stereo partly specified)	x	x	2	x	x	x	x	x
COc1ccc(C(=O)Nc2ccc3ncccc3c2)cc1	7	-19	10	1	-2	-4	x	x
Cc1cc(C(=O)CN2C(=O)c3ccccc3S2(=O)=O)c(C)n1-c1ccccc1	-3	57	x	10	4	3	x	x
CN(CCC#N)C(=O)COC(=O)c1c2c(nc3ccccc13)C(=Cc1ccco1)CC2	x	x	1	x	x	x	x	x
CC(Oc1ccc2c3c(c(=O)oc2c1)CCCC3)C(=O)NCc1cccnc1 (stereo unspecified)	-3	1	7	6	71*	11	+	155*
CCCC1NC(C(=O)O)Cc2c1[nH]c1ccccc21 (stereo unspecified)	-8	-30	3	3	29*	3	36*	35*
CCOc1ccc(S(=O)(=O)NCC2CCCO2)c2ccccc12 (stereo unspecified)	-8	-9	6	5	0	-6	x	x
CC(C)COc1cccc(C(=O)Nc2ccc(S(=O)(=O)N3CCOCC3)cc2)c1	17	-12	6	10	0	1	x	x
C=CCOc1cccc(/C=N/NC(=O)C(=O)NCc2ccco2)c1	15	-26	x	13	-2	18	x	x
COc1cc2c(cc1OC)CN(CC(O)c1ccccc1)CC2 (stereo unspecified)	-11	-25	-1	5	57*	8	41*	33*
Cc1ccccc1N(CC(=O)N1CCN(c2ccccc2)CC1)S(C)(=O)=O	-1	-18	3	1	28*	4	52*	37*
CC(C)(C)C1C=C(C(=O)NCc2nc3ccccc3[nH]2)OC(OCCCCO)C1 (stereo unspecified)	x	x	0	x	x	x	x	x
COc1ccc(C=c2sc3nc(=O)c(C)nn3c2=O)c(OC)c1	x	x	6	x	x	x	x	x
SMILES	PrPC surface inh	PrP UTR inh	Mtb hypoxia inh	Y pestis TopoI	FBA Mtb inh	GDH-TPI counter-1	Mtb FBA inh conf	GDH-TPI counter-2	others
CCC(C)CCN1C(N(C)C)=NCC1Cc1ccccc1 (stereo unspecified)	x	x	11	x	x	x	x	x
COc1ccc(-c2csc(N3CCC(c4ccccc4)C3)n2)cc1 (stereo unspecified)	1	-54	3	22	45*	1	133*	91*
C=CCNC(=O)C(=Cc1cn(-c2ccccc2)nc1-c1cccc([N+](=O)[O-])c1)NC(=O)c1ccccc1	x	x	-13	x	x	x	x	x
Cc1ccc2nc(C)cc(C(=O)NN=Cc3ccncc3)c2c1	x	x	4	x	x	x	x	x
Cc1ccc(-c2nc3ncccc3o2)cc1NC(=O)CC(C)C	0	0	-4	-5	30*	-2	5	-7
Cc1cccn2c(=O)c(C=NCCO)c(NCc3ccco3)nc12	4	-7	8	-2	39*	25	+	+
FC(F)(F)c1cc(CCN2C(=S)NCC2Cc2ccccc2)cc(C(F)(F)F)c1 (stereo unspecified)	x	x	-5	x	x	x	x	x
Cc1ccc(-n2ncc3c(=O)n(CC(N)=O)cnc32)cc1C	6	-26	10	4	2	-4	x	x
O=C(COc1ccc(Br)cc1)NN=C1SCC(=O)N1c1ccc(F)cc1	x	x	4	x	x	x	x	x
c1ccc2c(N3CCOCC3)nc(N3CCOCC3)nc2c1	-6	0	x	7	110*	14	+	163*
CCCCNC(=O)CCC(=O)Nc1ccc2nc(N3CCCCC3)cc(C)c2c1	2	-48	2	21	78*	5	+	145*
Cc1ccc(OCC(=O)NN=C2SCC(=O)N2Cc2ccccc2)cc1	x	x	10	x	x	x	x	x
CCCCNC(=O)c1nc(-c2ccc(C(F)(F)F)cc2)oc1-c1ccccc1	1	x	x	x	x	x	x	x
CCOC(=O)C(=CNc1cc(C)ccc1[N+](=O)[O-])C(=O)OCC	-10	-36	-8	-6	-3	10	x	x
CCOc1c2ccc(C(=O)NCc3ccc(C)cc3)cc2nn1CCOC	-10	-3	12	-6	44*	0	142*	117*
CCOCCCNC(=S)NCCCNc1nc2c(C)c(C)ccc2cc1C#N	-6	-24	7	21	47*	2	111*	79*
COCC(=O)Nc1nc2n(n1)C(c1ccccc1)CC(c1ccc(OC)cc1)N2 (stereo unspecified)	3	-2	8	16	54*	6	50*	31*
O=C(c1cc(-c2cccs2)nc2ccccc12)N1CCN(S(=O)(=O)c2ccccc2)CC1	-3	-17	0	5	57*	26	98*	76*
Cc1csc2ncc(C(=O)NCc3ccccc3Cl)c(=O)n12	7	-5	-3	-5	49*	11	107*	112*
Cc1ccc2nc(NCCO)nc(-c3ccccc3)c2c1	-7	8	8	2	37*	0	73*	48*
